The text below walks through data of PubChem BioAssay (EPA / NIEHS).

Each structure is given as a SMILES string. Some structures have more than one record in an assay (separate samples or runs), and their calls can disagree. Activity calls are given as the source filed them. How the source made its calls: active means hit-call score of the fitted dose curve at least 0.9, where 1 is the maximum; inactive means score below 0.9.

Assay [1] has as its target Transcriptional activator Myb (Homo sapiens) (UniProt P10242). In words: ATG_Myb_CIS: Attagene CIS-FACTORIAL HepG2 Assay for human Myeloblastosis (Myb) Proto-Oncogene Transcription Factor (AID 2282986). As to conditions: HepG2 Attagene CIS-FACTORIAL Myb reporter transcription; actives raise or lower the signal. In outline: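 Fluorescence signals from capillary electrophoresis of RT-PCR-amplified reporter cDNA give the read-out. Cells: HepG2 transfected with multiple cis-regulated reporter units. Exposure lasts 24 hours; DMSO defines baseline for gain or loss of signal.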

Assay [2] addresses Nuclear respiratory factor 1 (Homo sapiens) (UniProt Q16656). In words: ATG_NRF1_CIS: Attagene CIS-FACTORIAL HepG2 Assay for human Nuclear Respiratory Factor 1 (NRF1) Orphan Gene (AID 2282987). As to conditions: HepG2 NRF1 cis-element reporter, Attagene multiplex; actives raise or lower the signal. In outline:
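Transcriptional reporter readout, one component of a 52-endpoint multiplexed HepG2 panel. Exposure 24 h; mRNA detected via RT-PCR and fluorescent capillary electrophoresis; fitting in both directions against DMSO.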

The nature of assay [3]: ATG_NFI_CIS: Attagene CIS-FACTORIAL HepG2 Assay for human Nuclear Factor I (NFI) (AID 2282989). To be noted: HepG2 cis-regulatory reporter, NFI response element transcription; actives raise or lower the signal. In outline:
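Multiplexed cis-reporter system in human HepG2 cells reports native TF activity as reporter mRNA induction 24 h post-dose. Fragments labelled with 6-FAM, HpaI-digested and resolved by capillary electrophoresis; activity fitted both directions versus DMSO.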

Assay [4] has as its target Myc proto-oncogene protein (Homo sapiens) (UniProt P01106). In words: ATG_Myc_CIS: Attagene CIS-FACTORIAL HepG2 Assay for human Myelocytomatosis (Myc) Proto-Oncogene Transcription Factor (AID 2282990). As to conditions: HepG2, Attagene cis-reporter transcription factor activity; actives raise or lower the signal. In short, it runs like this: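 Read-out: fluorescent reporter mRNA fragments resolved by capillary electrophoresis after RT-PCR. Human HepG2 liver cells carried transfected cis-element reporter units and were dosed for 24 h. Gain or loss of signal fitted relative to DMSO baseline.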

The nature of assay [5]: ATG_NF_kB_CIS: Attagene CIS-FACTORIAL HepG2 Assay for human Nuclear Factor Kappa B (NF-kB) (AID 2282991). To be noted: HepG2 Attagene cis-factorial NF-kB reporter mRNA; actives raise or lower the signal. In outline: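 HepG2, transient multi-reporter transfection, cis promoter elements (endogenous TFs). 24 h exposure. Total RNA → RT → PCR → 6-FAM label → HpaI → CE. Gain/loss vs DMSO.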

Assay [6] can be described thus: ATG_NRF2_ARE_CIS: Attagene CIS-FACTORIAL HepG2 Assay for human Nuclear Factor Erythroid 2 Related Factor 2 (NFR2) response to Antioxidant Response Elements (ARE) (AID 2282992).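 On AC50: reporter mRNA level measured by RT-PCR and capillary electrophoresis fluorescence.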 As to conditions: HepG2 Attagene ARE/NRF2 reporter, transcription factor activity; actives raise or lower the signal. In short, it runs like this:
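Fluorescence intensity of reporter-specific cDNA fragments, separated by capillary electrophoresis, reflects mRNA induction in transfected HepG2 cells at 24 h. Activity is fitted bidirectionally, DMSO serving as baseline.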

The nature of assay [7]: ATG_Oct_MLP_CIS: Attagene CIS-FACTORIAL HepG2 Assay for human Octamer-Binding Transcription Factor (Oct) (AID 2282993). As to conditions: HepG2 Attagene cis-factorial Oct reporter, mRNA; actives raise or lower the signal. In short, it runs like this:
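After 24 h compound exposure, transfected HepG2 cells were lysed for total RNA; reporter-specific cDNA was PCR-amplified, fluorescently labelled and sized by capillary electrophoresis. Bidirectional curve fitting used DMSO as baseline.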

Assay [8] addresses Cellular tumor antigen p53 (Homo sapiens) (UniProt P04637). In words: ATG_p53_CIS: Attagene CIS-FACTORIAL HepG2 Assay for human p53 Transcription Factor (AID 2282994). To be noted: HepG2 p53 cis-element reporter, Attagene mRNA; actives raise or lower the signal. In short, it runs like this:
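Transiently transfected HepG2 (multiple cis reporter transcription units); exposure 24 h; reporter RNA via RT-PCR, 6-FAM extension, 2 h HpaI digest at 37 C, CE detection; DMSO baseline.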

A short description of assay [9]: BSK_3C_TissueFactor: BioMAP Diversity Plus: 3C Assay for Tissue Factor Biomarker Activity (AID 2282997). As to conditions: BioMAP 3C HUVEC, tissue factor biomarker readout; actives raise or lower the signal. In short, it runs like this: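 Cells used were primary human umbilical vein endothelial cells. They were dosed with chemical, and after 24 h Tissue Factor was quantified by ELISA. Curves were fitted bidirectionally with DMSO as baseline.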

The nature of assay [10]: BSK_3C_uPAR: BioMAP Diversity Plus: 3C Assay for Urokinase-type plasminogen activator receptor (uPAR) Biomarker Activity (AID 2282998). To be noted: BioMAP 3C HUVEC, uPAR biomarker ELISA; actives raise or lower the signal. In short, it runs like this:
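Values derive from bidirectional curve fitting relative to DMSO, which served as baseline of activity. uPAR was measured by ELISA in human umbilical vein endothelial primary cultures 24 h after compound addition.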
Background: ELISA stands for enzyme-linked immunosorbent assay.

Chain of Myc proto-oncogene protein (Homo sapiens) (P01106 whole entry, looked up, the tested form may be a part): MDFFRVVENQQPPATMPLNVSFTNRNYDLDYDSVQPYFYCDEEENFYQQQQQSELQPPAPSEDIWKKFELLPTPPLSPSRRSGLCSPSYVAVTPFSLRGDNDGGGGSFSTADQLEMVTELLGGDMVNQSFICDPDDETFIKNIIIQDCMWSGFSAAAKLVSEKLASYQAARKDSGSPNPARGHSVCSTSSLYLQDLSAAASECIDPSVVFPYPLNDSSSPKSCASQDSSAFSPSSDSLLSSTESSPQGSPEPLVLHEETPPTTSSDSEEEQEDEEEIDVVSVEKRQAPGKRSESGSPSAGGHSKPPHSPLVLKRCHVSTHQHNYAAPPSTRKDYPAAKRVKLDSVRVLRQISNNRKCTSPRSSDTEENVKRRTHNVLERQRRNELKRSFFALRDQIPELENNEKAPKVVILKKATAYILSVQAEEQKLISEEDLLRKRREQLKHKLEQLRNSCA
Chain of Nuclear respiratory factor 1 (Homo sapiens) (Q16656 whole entry, looked up): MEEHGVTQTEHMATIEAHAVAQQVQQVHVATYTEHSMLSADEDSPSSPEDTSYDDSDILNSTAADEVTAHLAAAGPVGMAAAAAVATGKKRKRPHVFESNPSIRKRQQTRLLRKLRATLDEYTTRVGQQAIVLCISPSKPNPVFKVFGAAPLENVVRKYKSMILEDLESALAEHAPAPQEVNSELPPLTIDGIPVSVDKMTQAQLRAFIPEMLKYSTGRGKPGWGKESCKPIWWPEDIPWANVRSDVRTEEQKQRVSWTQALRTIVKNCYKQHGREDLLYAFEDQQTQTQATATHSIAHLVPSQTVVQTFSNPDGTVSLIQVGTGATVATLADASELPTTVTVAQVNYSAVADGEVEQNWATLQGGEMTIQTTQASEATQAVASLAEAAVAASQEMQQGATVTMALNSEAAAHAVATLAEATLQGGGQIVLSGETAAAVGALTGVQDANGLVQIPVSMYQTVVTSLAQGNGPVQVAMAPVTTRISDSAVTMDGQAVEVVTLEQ
Chain of Cellular tumor antigen p53 (Homo sapiens) (P04637 whole entry, looked up): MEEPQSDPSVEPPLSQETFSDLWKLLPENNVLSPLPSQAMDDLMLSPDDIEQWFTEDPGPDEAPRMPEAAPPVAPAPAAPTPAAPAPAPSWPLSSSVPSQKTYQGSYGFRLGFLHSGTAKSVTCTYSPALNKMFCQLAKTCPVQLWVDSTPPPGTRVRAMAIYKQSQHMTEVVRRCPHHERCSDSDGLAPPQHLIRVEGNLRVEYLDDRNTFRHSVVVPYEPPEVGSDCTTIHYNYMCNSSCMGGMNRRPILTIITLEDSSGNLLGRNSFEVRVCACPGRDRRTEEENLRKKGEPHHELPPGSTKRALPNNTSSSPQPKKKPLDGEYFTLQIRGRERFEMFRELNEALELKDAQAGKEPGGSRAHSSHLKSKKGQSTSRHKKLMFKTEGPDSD
Chain of Transcriptional activator Myb (Homo sapiens) (P10242 whole entry, looked up): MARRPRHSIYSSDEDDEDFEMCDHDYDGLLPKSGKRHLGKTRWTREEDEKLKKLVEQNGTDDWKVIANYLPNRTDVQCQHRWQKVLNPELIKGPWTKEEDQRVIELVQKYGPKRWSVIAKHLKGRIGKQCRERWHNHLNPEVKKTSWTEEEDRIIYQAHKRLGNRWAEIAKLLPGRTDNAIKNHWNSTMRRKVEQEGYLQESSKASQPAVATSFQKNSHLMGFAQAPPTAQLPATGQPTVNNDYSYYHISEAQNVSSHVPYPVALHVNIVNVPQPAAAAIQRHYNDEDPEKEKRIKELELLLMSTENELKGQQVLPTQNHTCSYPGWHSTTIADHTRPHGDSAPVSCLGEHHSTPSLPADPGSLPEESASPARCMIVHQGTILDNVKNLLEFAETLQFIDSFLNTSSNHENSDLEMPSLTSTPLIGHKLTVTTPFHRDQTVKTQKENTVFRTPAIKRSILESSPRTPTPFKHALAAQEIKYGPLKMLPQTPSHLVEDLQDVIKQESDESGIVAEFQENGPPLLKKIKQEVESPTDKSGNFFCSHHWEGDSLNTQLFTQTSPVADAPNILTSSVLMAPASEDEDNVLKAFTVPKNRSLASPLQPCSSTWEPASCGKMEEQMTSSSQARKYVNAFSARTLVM

Broadly, the AC50 is the concentration at which the activity in the assay is half-maximal. For the compound `CS/C(C)=N/OC(=O)N(C)SN(C)C(=O)O/N=C(\C)SC`, the call in assay [1], in assay [2], in assay [3], in assay [4], in [5] and in assay [6] was inactive. Besides, the outcome in assay [7] and in assay [8] was inactive. In addition, the results for the AC50 in assay [9] and in assay [10] were 15.9 µM (active) and 28.6 µM (active), respectively.

`CNC(=O)ON=CC(C)(C)SC`: the result in assay [1], in [2], in [3], in [4], in assay [5] and in [6] was inactive. Besides, the compound was classed as inactive in assay [7], in [8], in assay [9] and in assay [10]. Further, the AC50 in assay [2] was 43.4 µM (active).

Turning to `N#Cc1cc(Br)c(O)c(Br)c1`, the compound was called inactive in assay [1], in assay [2], in assay [4], in [5], in assay [8] and in assay [9]. Also, the AC50 is 10.8 µM (active) in assay [3], 26.7 µM (active) in assay [6], 40.1 µM (active) in [7] and 32.5 µM (active) in assay [10].

With `CCCCC(CC)COC(=O)c1ccccc1C(=O)OCC(CC)CCCC` (stereo not drawn), the outcome in assay [1], in assay [2], in assay [3], in assay [4], in assay [5] and in assay [6] was inactive. The compound was called inactive in [7], in [8], in assay [9] and in assay [10].

Turning to `CCCCNC(=O)n1c(NC(=O)OC)nc2ccccc21`, the outcome in [1], in [2], in assay [3], in assay [4], in assay [5] and in assay [6] was inactive. For the same compound, the compound was called inactive in assay [7], in assay [8] and in assay [9]. Further, the AC50 in assay [10] is 6.89 µM (active).

As to `COC(=O)c1ccccc1C(=O)OC`, the outcome in assay [1], in assay [2], in assay [3], in assay [4], in assay [5] and in assay [6] was inactive. In addition, the compound was classed as inactive in assay [7], in [8], in assay [9] and in assay [10].

In the case of `CN(C)C(=S)SSC(=S)N(C)C`, the call in [1], in assay [2], in assay [3], in [4], in [5] and in assay [6] was inactive. The result in [7] and in assay [8] was inactive. The AC50 in assay [9] was 31.4 µM (active); in assay [10] it was 29.4 µM (active).

For `OC(c1ccc(Cl)cc1)(c1cncnc1)c1ccccc1Cl` (stereo not drawn), the compound was classed as inactive in [1], in assay [2], in assay [3], in assay [4], in assay [6] and in assay [7]. For the same compound, the call in assay [8] and in assay [9] was inactive. Also, the AC50 in assay [4] was 12.5 µM (active); in assay [6], 12.8 µM (active); in assay [7], 26.3 µM (active); in [10], 17.4 µM (active).

In the case of `O=C(Nc1ccccc1)Nc1ccnc(Cl)c1`, the compound was classed as inactive in assay [1], in assay [2], in assay [3], in assay [4], in assay [8] and in [9]. In addition, in assay [10], the result was inactive. The AC50 in assay [5] is 30.1 µM (active); in assay [6] it was 13.7 µM (active); in assay [7], 33.5 µM (active).

In the case of `CCOc1cc(Oc2ccc(C(F)(F)F)cc2Cl)ccc1[N+](=O)[O-]`, the compound was classed as inactive in [1], in [2], in assay [3], in assay [5], in [8] and in assay [9]. Also, the result in [10] was inactive. Besides, the values for the AC50 in [4], in [6] and in [7] were 30.3 µM (active), 13.7 µM (active) and 13.7 µM (active), respectively.

Regarding `CC(C)Oc1cc(-n2nc(C(C)(C)C)oc2=O)c(Cl)cc1Cl`, the call in assay [1], in [2], in assay [3], in [4], in [5] and in [8] was inactive. In addition, the result in [9] was inactive. Further, the AC50 is 7.62 µM (active) in [6], 10.6 µM (active) in [7] and 32 µM (active) in assay [10].

As for `C=CC1(C)OC(=O)N(c2cc(Cl)cc(Cl)c2)C1=O` (stereo not drawn), the outcome in assay [1], in assay [2], in assay [3], in [4], in [5] and in [6] was inactive. Also, the result in assay [7], in [8], in [9] and in [10] was inactive.

As to `Cc1c(F)c(F)c(COC(=O)C2C(/C=C(\Cl)C(F)(F)F)C2(C)C)c(F)c1F` (stereo not drawn), the compound was classed as inactive in [1], in assay [2], in [3], in [4], in [5] and in [6]. The result in assay [7], in [8], in assay [9] and in [10] was inactive.
